Screening data: PubChem, National Center for Advancing Translational Sciences (NCATS)
Compounds with a hit are over-represented: about 2% of the library has one in this group of screens.
KDM4E inh: JMJD2E (human) inhibition. AID 2147. JMJD2E catalytic domain, FDH-coupled NADH fluorescence (FDH is formaldehyde dehydrogenase). Potency, µM (doses to about 57.1 µM), for the others: at the highest dose activity change, negative = inhibition, hits mostly inhibitors. B2RXH2. 230,000 compounds, 1.6% hits; active means well fitted inhibition curve with a large enough effect, not every such curve was filed as active; inconclusive means small, poorly fitted or top-dose-only effect, or another doubt; inactive means no such curve, though single readings can be large or run the other way;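 further: potency means the concentration at half of the fitted maximal effect; 0% = wells with enzyme and -100% = buffer wells without enzyme; nearly all actives have a fitted effect of over 50% in size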
Target sequence (B2RXH2 1-337 limits assumed): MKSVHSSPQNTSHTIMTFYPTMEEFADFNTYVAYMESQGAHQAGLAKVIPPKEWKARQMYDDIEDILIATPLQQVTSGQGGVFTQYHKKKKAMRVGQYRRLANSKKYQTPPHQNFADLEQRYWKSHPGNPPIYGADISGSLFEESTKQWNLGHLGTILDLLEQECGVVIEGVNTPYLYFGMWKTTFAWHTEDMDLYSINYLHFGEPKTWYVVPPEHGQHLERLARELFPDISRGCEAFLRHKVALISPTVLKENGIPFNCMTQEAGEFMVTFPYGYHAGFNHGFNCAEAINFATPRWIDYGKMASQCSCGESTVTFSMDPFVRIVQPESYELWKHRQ
TexasRed fluor: counter-screen for TRb-SRC2 inhibitors: fluorescence interference. TRb/SRC2 Texas Red total fluorescence interference. Potency, µM (titrated, usually from 106 µM), inactives show at the highest dose fluorescence change, negative = quenching. 280,000 compounds, 0.29% hits. AID 1479; active means well fitted curve in either direction with a large enough effect; inconclusive means small, poorly fitted or top-dose-only effect; further: potency means the concentration at half of the fitted maximal effect; on the % scale 0 is the no-effect control and ±100 the full control effect
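Flags fluorescent or light-absorbing compounds by total fluorescence, S + 2P, at 555 nm excitation and 632 nm emission. Mixture: 20 nM Texas Red SRC2 peptide, 0.6 uM human TRb LBD, 1 uM T3, 5% DMSO; compound exposure 5 h at ambient temperature.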
HTT ATP protect: Huntington cell model cytoprotection by ATP luminescence | 230,000 compounds, 0.14% hits | PC12 HTT-Q103 induced, cytoprotection, ATP luminescence, 40 h | AID 1471 | Potency, µM (doses to about 56.4 µM), for inactives: cytoprotection (ATP increase), most hits filed as activators; further: potency means the concentration at half of the fitted maximal effect; % of control where 0% means no effect; nearly all actives have a fitted effect of over 45% in size
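Readout: ATPlite luminescence (ATP level). Model: stable PC12, inducible Htt exon1 Q103-GFP. Inducer: tebufenozide, 100 nM final. Compounds: dose series. No G418 in medium.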
TRb-SRC2 inh: TRbeta-SRC2 interaction inhibition; P10828; TRbeta-SRC2 peptide binding, fluorescence polarization; receptor liganded with 1 µM T3; Potency, µM (titrated, usually from 106 µM), inactives show at the highest dose activity change, negative = inhibition, hits mostly inhibitors; 280,000 compounds, 0.065% hits;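 further: potency means the concentration at half of the fitted maximal effect; plate controls were bound peptide for no effect and peptide without receptor for full effect; nearly all actives have a fitted effect of over 50% in size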
Target sequence (P10828 whole entry, looked up): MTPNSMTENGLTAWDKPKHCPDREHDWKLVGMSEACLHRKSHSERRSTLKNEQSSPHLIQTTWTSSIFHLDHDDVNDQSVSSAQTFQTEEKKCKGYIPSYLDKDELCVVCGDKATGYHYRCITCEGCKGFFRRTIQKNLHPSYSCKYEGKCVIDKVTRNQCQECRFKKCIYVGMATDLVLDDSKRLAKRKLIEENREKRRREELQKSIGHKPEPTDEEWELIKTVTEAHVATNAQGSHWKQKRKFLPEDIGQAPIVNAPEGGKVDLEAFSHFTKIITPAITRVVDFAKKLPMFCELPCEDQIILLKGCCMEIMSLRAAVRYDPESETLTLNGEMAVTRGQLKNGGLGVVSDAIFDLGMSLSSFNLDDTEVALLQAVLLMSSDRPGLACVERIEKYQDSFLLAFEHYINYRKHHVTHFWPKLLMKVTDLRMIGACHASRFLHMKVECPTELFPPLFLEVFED
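Human TRb LBD (0.6 uM) plus Texas Red-labeled SRC2 peptide (20 nM), 1uM T3, 5% DMSO, 5 hr at ambient temperature. Decreased polarization (555/632 nm) flags inhibition; data normalized to free and bound peptide controls.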
HTT aggregate: mutant huntingtin aggregation inhibition; 220,000 compounds, 1.1% hits; Potency, µM (doses to about 46.1 µM), for the others: at the top dose activity change, negative = inhibition, hits mostly inhibitors; PC12 HttQ103-GFP aggregates, Acumen cytometry, 40 h; further: potency means the concentration at half of the fitted maximal effect; on the % scale 0 is the no-effect control and ±100 the full control effect; nearly all actives have a fitted effect of over 60% in size
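Aggregate formation scored by laser-scanning cytometer (488 excitation, 500–530 emission) in lysed PC12 cells expressing Q103-GFP after 100 nM tebufenozide induction; library tested in dose series, with ATPLite reagent added in the multiplex.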
FBPA coupling cs: counter-screen for Giardia aldolase inhibitors: coupling enzyme system | coupling enzyme system counterscreen, AmpLite Red fluorescence | activity change, negative = inhibition, % at 58.2 µM, hits read low | 290,000 compounds, 0.67% hits; in the data active means activity change below about -30%; further: on the % scale 0 is the no-effect control and ±100 the full control effect
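Counterscreen of the coupled detection system alone, without aldolase: glyceraldehyde-3-phosphate coupling enzymes plus AmpLite Red readout. Compounds at 57.5 uM final, 10 min RT preincubation, 20 min RT reaction, fluorescence 525/598 nm.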
Active calls of the source: *; ? = inconclusive; nt = no result shown; [ ] = dose if it differs, or a comment. Unless noted, the call rests on the fitted dose curve; in most records, active means well fitted curve in the direction sought with a large enough effect; inconclusive means small, poorly fitted or top-dose-only effect, or another doubt; inactive means no such curve, though single readings can be large; an effect the other way counts as inactive or inconclusive.

SMILES | KDM4E inh | TexasRed fluor | HTT ATP protect | TRb-SRC2 inh | HTT aggregate | FBPA coupling cs
COc1ccc(-c2cc(=O)n(CCC#N)[nH]2)cc1 | 1.8µM* | -3% | -1%[10 µM] | ? | ? | -3
COC(=O)C(C)Sc1nnc2cc(C)c3cc(C)cc(C)c3n12 (centres undefined) | nt | 0.071µM*[quencher] | nt | -29% | nt | nt
Oc1ccccc1N=Nc1ccccc1O | 32µM* | -2% | -63%[10 µM] | 2% | ? | -2
O=C1CCC/C1=C/Nc1ccc(Cl)cc1 | 0% | -2% | 8% | 4% | -20% | -11
COc1ccc2[nH]cc(CCNc3ncncc3-c3ccoc3)c2c1 | nt | nt | -93% | nt | nt | -5
Cc1cccc(-n2ncc3c(NC(C)C)ncnc32)c1 | ? | -2% | -41%[10 µM] | 0% | 11µM* | 0
Cc1ccc(S(=O)(=O)Nc2ccc(Br)cc2/C=N/n2cnnc2)cc1 | -3% | -12% | -26% | 5% | 2.2µM* | 3
Cn1c(NNC(=O)c2ccccc2F)cc(=O)n(C)c1=O | 2% | -1% | -1%[10 µM] | -5% | -6%[9.22 µM] | -30*
COC(=O)c1c[nH]n2c(=O)c(Cc3ccc(F)cc3Cl)c(C)nc12 | 1% | 0% | -10%[0.074 µM] | -2% | 18µM* | 1
O=C(O)C1C2CCC(O2)C1C(=O)Nc1ccc(O)cc1 (centres undefined) | 1% | -6% | nt | 2% | -19% | -36*
CC(=O)N1C(=O)C2(C(C#N)=C(N)Oc3c2c(C)nn3-c2ccccc2)c2ccccc21 (centres undefined) | -13% | -1% | -18% | -4% | -1% | -27
CCn1cc2nc(SCc3cc(C)ccc3C)n(Cc3ccc(OC)cc3)c(=O)c2n1 | nt | -2% | nt | 12% | nt | nt
O=c1c2ccc(Cl)cc2nc(-c2ccc([N+](=O)[O-])cc2)n1O | ? | -3% | -66% | 4% | 6.3µM* | -8
Cc1sc2c(c1C)c(=O)n(-c1ccc(Cl)cc1)c(=O)n2Cc1cc(=O)n2cc(Br)ccc2n1 | nt | -1% | nt | -4% | nt | nt
CCCNC(=O)CN1C(=O)CSc2ccc(S(=O)(=O)N3CCC(C)CC3)cc21 | nt | -7% | nt | 0% | nt | nt
CCOC(=O)CSc1n[nH]c(=S)s1 | 10µM* | -7% | -25%[10 µM] | -6% | -8%[9.22 µM] | -2
O=C(NCCCN1CCCCC1)c1ccc2c(c1)sc1nc(-c3ccc(F)cc3)cn12 | nt | 0.0009µM*[quencher] | nt | -15% | nt | nt
CCc1ccc2occ(CC(=O)Nc3ccc(C)c(C)c3)c2c1 | nt | 8% | nt | -2% | nt | nt
Cc1c(N=C2C=C(Br)C(=O)C(Br)=C2)c(=O)n(-c2ccccc2)n1C | -16% | 1% | 12%[10 µM] | 1% | ? | -5
C/C(N)=C(/C#N)C(=O)CSc1nn(-c2ccc(Cl)cc2)c(=S)s1 | -4% | -3% | -96% | 1% | ? | 2
Nc1ccc2ncccc2c1N | -26% | -3% | -5%[10 µM] | 5% | ? | -40*
Cc1cc(C(=O)COC(=O)c2cc(O)c3ccccc3c2O)c(C)n1CC1CCCO1 (centres undefined) | 28µM* | -5% | -122% | -1% | -17% | -46*
CCCN(CCC)C1=CC(=[N+]2CCCC2)CC(C)(C)C1 | 5% | -1% | 34%[0.074 µM] | -4% | 11µM* | 3
O=[N+]([O-])c1ccc(O)c(/C=N/Nc2ccc(Cl)nn2)c1 | 5.6µM* | -2% | -70% | -21% | ? | -3
CCNc1ncc2nc(-c3ccc(Cl)cc3)c(=O)n(-c3ccc(OC)cc3)c2n1 | nt | nt | 25% | nt | nt | 0
SMILES | KDM4E inh | TexasRed fluor | HTT ATP protect | TRb-SRC2 inh | HTT aggregate | FBPA coupling cs
Oc1ccc(NCc2cccc(OCc3ccc(F)cc3)c2)cc1 | -2% | 16% | -9%[10 µM] | 11µM* | 23%[9.22 µM] | -45*
CCCN(Cc1ccccc1)C(=S)Nc1cccc(C(F)(F)F)c1 | -2% | 0% | 11%[10 µM] | 5% | 5% | 0
COc1cc([C@@H]2c3cc4c(cc3C(OC3OC5COC(C)OC5C(O)C3O)C3COC(=O)[C@@H]32)OCO4)cc(OC)c1O (some centres undefined) | 7% | -1% | -53%[1.9 µM] | -7% | nt | 3
Cc1nn(CC(=O)Nc2ccccc2F)c(=O)c2c(C)n(-c3ccc(Cl)cc3)nc12 | nt | -3% | nt | 2% | nt | nt
CCOC(=O)c1nn(-c2ccccc2C)c(=O)c(C#N)c1C | -12% | 0% | 2%[10 µM] | 8% | 19% | -23
O=S(=O)(Nc1cc(O)cc2cccnc12)c1ccc(Cl)s1 | nt | -3% | nt | ? | nt | -64*
Cc1cc2ccccc2c(=O)[nH]1 | ? | -7% | -17% | 2% | 2% | 1
CCC(C)Nc1ncnc2c1cnn2Cc1ccc(Cl)cc1 (centres undefined) | -8% | -6% | -41% | -10% | 25µM* | -5
CCOC(=O)c1ccccc1NS(=O)(=O)c1ccc(OCC)cc1 | ? | -1% | -44%[10 µM] | 3% | 11µM* | -2
CCc1nnc(N/N=C/c2ccc(-c3ccc([N+](=O)[O-])cc3)o2)n1N | -18% | -3% | -89% | 6% | -32% | -37*
Cc1ccc(S(=O)(=O)/N=C2/C=C(Sc3ncn[nH]3)C(=O)c3ccccc32)c(C)c1 | 8.9µM* | -15% | -19%[10 µM] | 28µM* | 5µM* | -63*
Cc1cc(C)nc(NCCCc2ccccc2)n1 | -23% | 5% | -7%[10 µM] | 5% | 4% | 0
CC(C)c1ccc(C(=O)Nc2cc(-c3ccccc3F)nn2-c2ccccc2)cc1 | nt | -1% | nt | -5% | nt | nt
CCn1cc(C(=O)N2CCN(c3cccc(Cl)c3)CC2)c(=O)c2cc(S(=O)(=O)N3CCC(C)CC3)ccc21 | nt | -1% | nt | 3% | nt | nt
O=C1C(Nc2ccccc2)=C/C(=N/S(=O)(=O)c2cccs2)c2ccccc21 | ? | -5% | -94%[10 µM] | -19% | 6.3µM* | -38*
Cn1c(C(=O)NCc2ccc(F)cc2)cc2c(=O)n(C)c3ccccc3c21 | nt | -2% | nt | -3% | nt | nt
COc1ccc(-c2nn(-c3ccccc3)cc2C(=O)Nc2nccs2)cc1 | ? | -3% | -40% | -3% | 18µM* | -5
N#CC1=C(N)N(c2cccc(Cl)c2)C2=C(C(=O)CCC2)C1c1cc(CN2CCOCC2)cs1 (centres undefined) | nt | ? | nt | 4% | nt | nt
Cc1ccc(CN2CCSc3ccc(C(=O)Nc4ccc(C)cc4)cc32)cc1 | nt | -3% | nt | 3% | nt | nt
COc1ccc(-n2cc(C(=O)c3cc(Cl)ccc3O)cc(C#N)c2=O)cc1 | 13% | 4% | -13% | -2% | 17% | -2
COc1ccc(NS(=O)(=O)c2ccc3c(c2)Cc2ccccc2-3)cn1 | -11% | 0% | 9% | 0% | 11µM* | -5
COc1ccc(/C=C(\C#N)C(=O)NCCc2ccccc2)cc1OCc1ccccc1 | 11% | -2%[53 µM] | -11%[10 µM] | -4%[53 µM] | 9% | -9
Cc1ccc(-n2cc(C(=O)c3cc(Cl)ccc3O)cc(C#N)c2=O)cc1 | ? | 1%[53 µM] | 19%[10 µM] | 6%[53 µM] | 13µM* | -2
COc1ccc(-n2c(-c3ccccc3)nnc2-c2ccc(Cl)cc2)cc1 | -1% | -1% | 4% | -19% | 13% | 11
COc1ccc(CCN(C)CCc2ccc(OC)c(OC)c2)cc1OC | 3% | -2% | -12% | 5% | nt | 2
